SMILES strings stand for the structures. The campaign covered roughly 86,000 compounds. About 1,200 (1.4%) were called active. For the sample, actives were picked, then their nearest neighbours and some compounds at random. A number with no mark means an inactive call. Cut-off read from the data, not from the text of the source: active = activity above about 200%; inactive = the rest.

The target in this experiment is Estrogen receptor (Homo sapiens) (UniProt P03372). The experiment is described as follows: ERα coactivator recruitment potentiators – biochemical, TR-FRET, ERα LBD, low estradiol, primary screen (AID 639).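 Note: binding measured in presence of low estradiol as agonist stimulus; 0% = peptide alone without receptor and 100% = receptor with peptide.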 Particulars: TR-FRET ERalpha-LBD/SRC-Cy5 coactivator binding, 2 h; at 25.6 µM; stronger effect = higher value; 100 = basal binding, no effect.
Estrogen receptor (Homo sapiens), sequence (P03372 whole entry, looked up, the tested form may be a part): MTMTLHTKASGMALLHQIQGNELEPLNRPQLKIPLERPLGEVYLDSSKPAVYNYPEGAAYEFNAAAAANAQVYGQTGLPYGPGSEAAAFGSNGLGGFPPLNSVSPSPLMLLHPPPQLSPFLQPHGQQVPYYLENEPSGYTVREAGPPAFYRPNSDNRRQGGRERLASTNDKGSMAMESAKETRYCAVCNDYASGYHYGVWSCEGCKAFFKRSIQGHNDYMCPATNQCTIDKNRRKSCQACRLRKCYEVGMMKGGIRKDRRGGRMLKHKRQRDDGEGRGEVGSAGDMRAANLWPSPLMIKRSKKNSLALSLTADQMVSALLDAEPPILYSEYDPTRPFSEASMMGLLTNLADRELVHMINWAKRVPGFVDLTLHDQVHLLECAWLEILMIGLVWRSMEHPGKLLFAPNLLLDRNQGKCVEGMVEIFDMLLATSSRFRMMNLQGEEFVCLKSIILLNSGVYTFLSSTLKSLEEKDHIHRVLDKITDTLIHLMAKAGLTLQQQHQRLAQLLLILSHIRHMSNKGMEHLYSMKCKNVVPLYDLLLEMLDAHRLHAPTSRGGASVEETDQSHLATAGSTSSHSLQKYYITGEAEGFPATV
For the molecule `Cc1cccc(NC(=O)c2sc3nc4c(c(-c5ccco5)c3c2N)CCC4)c1`, the coactivator binding (% of control) was 104%.
As for `CCOC(=O)c1nnn(-c2nonc2OC)c1-c1ccccc1`, the figure is 102%.
As to `CCOCc1nnc(NC(=O)CSc2ccc(C)cc2)s1`, the coactivator binding (% of control) is 102%.
As for `CN(C)c1ccnc2sc3c(=O)n(-c4ccc(Cl)cc4)cnc3c12`, the figure is 162%.
As for `CCSc1nnc(NC(=O)Cc2ccccc2OC)s1`, the figure is 246% [fluorescence artefact?] (active); as for `N#CCSc1nc2ccccc2c(=O)n1-c1ccccc1`, 100%.
As for `N#C/C(=C1\CCCN1)c1nc(-c2ccccc2)cs1`, the figure is 116%.
With `CSc1nnc2c(n1)OC(c1cn(C)c3ccccc13)N(C(C)=O)c1ccccc1-2` (configuration not stated), the coactivator binding (% of control) was 120%.
With `CCOC(=O)NC(C(F)(F)F)(C(F)(F)F)P(=O)(c1ccccc1)c1ccccc1`, the coactivator binding (% of control) was 95.9%.
As for `CC(N)C12CC3CC(CC(O)(C3)C1)C2` (configuration not stated), the figure is 105%; as for `Cc1nc(SCC(=O)Nc2cc(C)on2)c2c(C)c(C)sc2n1`, 565% [fluorescence artefact?] (active).
The result for `O=C(NCCCN1CCCCCC1)c1ccc(N2CCCC2=O)cc1` reads 588% [fluorescence artefact?] (active).
As to `Cc1cccc(OCCCC(=O)Nc2ccc(S(=O)(=O)N3CCCC3)cc2)c1`, the coactivator binding (% of control) was 94.6%.
In the case of `O=C(O)CSc1nccn1-c1cccc(Cl)c1`, the coactivator binding (% of control) was 100%.
Turning to `CCOC(=O)c1ccc2c(c1)nc(C)n2CC`, the coactivator binding (% of control) is 89.8%.
The result for `COc1ccc(-n2ncc3c(N4CCCc5ccccc54)ncnc32)cc1` reads 97.2%.
Take `CCc1nc(N2CCN(c3nc(C)cc(C)n3)CC2)c2oc3ccccc3c2n1`: the coactivator binding (% of control) was 155%.
Take `CCn1c(COc2ccccc2)nnc1SCC(=O)Nc1ccc2c(c1)OCCO2`: the coactivator binding (% of control) is 115%.
Take `Cc1nc(NC(=O)CN(C)S(=O)(=O)c2ccc(Cl)cc2)sc1C`: the coactivator binding (% of control) is 105%.
In the case of `C/C(=N\NS(=O)(=O)c1ccc(Br)cc1)c1cccs1`, the coactivator binding (% of control) was 101%.
As to `COc1ccc2c(c1)cc1n2CCN=C1NN`, the coactivator binding (% of control) was 90.7%.
For the molecule `COC(=O)C(C(=O)Nc1cccc(C)n1)C1CCCCCC1` (configuration not stated), the coactivator binding (% of control) was 76.6%.
The result for `COc1ccc(C(c2nnnn2C2CCCCC2)N2CCN(c3ccccc3F)CC2)cc1` (configuration not stated) reads 87.6%.
With `N#CC(=C1CCCC1)c1nc(-c2ccc(Cl)cc2)cs1`, the coactivator binding (% of control) is 103%.
On to `COc1ccccc1NC(=O)CSc1nc2sc(C)c(C)c2c(=O)n1Cc1ccco1`, for which the coactivator binding (% of control) is 225% (active).
In the case of `CC(C)c1nc2oc3c(N4CCN(C)CC4)ncnc3c2c2c1CCC2`, the coactivator binding (% of control) was 373% [fluorescence artefact?] (active).
`CCC(C(=O)NC1CCCC1)N(C(=O)c1snc(C(N)=O)c1N)c1ccc2c(c1)OCCO2` (configuration not stated): the coactivator binding (% of control) was 244% [fluorescence artefact?] (active).
On to `O=C(c1ccc2c(c1)OCO2)N1CCN(C(=O)c2ccco2)CC1`, for which the coactivator binding (% of control) was 103%.
As for `CCOc1ccc(NC(=O)Nc2cc(C)on2)cc1`, the figure is 107%; as for `COc1ccc(-n2ncc3c(N4CCc5ccccc54)ncnc32)cc1`, 200% [fluorescence artefact?] (active).
For `COC(=O)c1ccc(NC(=O)C23CC4CC(C2)CC(n2cnc(Cl)n2)(C4)C3)cc1`, the coactivator binding (% of control) is 101%.
For the molecule `CC1(C)CC(=O)C=C(N2CCCC2)C1`, the coactivator binding (% of control) was 101%.
Regarding `COc1cc(Cl)c(C)cc1NC(=O)CSc1nnc(-c2cccnc2)n1Cc1ccco1`, the coactivator binding (% of control) was 90.9%.
In the case of `N#CC(=C1SC=CS1)c1nc(-c2ccccc2)cs1`, the coactivator binding (% of control) was 206% (active).
For the molecule `CCSc1nc(-c2ccc(OC)cc2)cc(-c2ccc(OC)cc2)c1C#N`, the coactivator binding (% of control) was 371% [fluorescence artefact?] (active).
Turning to `Nn1c(Cc2cccc3ccccc23)nnc1SCC(=O)N1CC(=O)Nc2ccccc21`, the coactivator binding (% of control) was 63.7%.
On to `CCOc1ccc(C(=O)NCCCN2CCCC2=O)cc1`, for which the coactivator binding (% of control) was 96%.
For `CCN(CC)C(=O)CSc1nnc(CNc2ccc(F)cc2)n1Cc1ccco1`, the coactivator binding (% of control) is 86.8%.
For the molecule `c1ccc(CCn2nnnc2CN2CCN(C3CCCC3)CC2)cc1`, the coactivator binding (% of control) is 110%.
The result for `Cc1cc(NS(=O)(=O)c2ccccc2)no1` reads 122%; that for `CCOC(=O)c1c(C)oc2cc(Br)c(OCC(N)=O)cc12`, 156%.
In the case of `O=C(CSc1nc2cccnc2n1Cc1ccccc1)N1CCc2ccccc21`, the coactivator binding (% of control) is 156%.
For the molecule `COc1ccc(-c2nnc(SCC(=O)c3cccs3)o2)c(OC)c1`, the coactivator binding (% of control) was 94.7%.
Turning to `Cc1cccc(-n2nc3c(c2NC(=O)c2ccc(Br)o2)CSC3)c1C`, the coactivator binding (% of control) is 129%.
In the case of `CCN(CC)C(=O)CSc1ncnc2c1cnn2-c1ccccc1`, the coactivator binding (% of control) was 117%.
For `O=c1c(-c2ccc3c(c2)OCCO3)c(C(F)(F)F)oc2cc(O)cc(O)c12`, the coactivator binding (% of control) was 346% [fluorescence artefact?] (active).
`Cc1ccc(OCC(=O)Nc2ccc(-c3nc4ncccc4o3)cc2)cc1`: the coactivator binding (% of control) is 315% [fluorescence artefact?] (active).
The result for `CCCCC(C(=O)OCC(=O)c1ccc(OC)cc1)N1C(=O)c2ccccc2C1=O` (configuration not stated) reads 97.8%; that for `C=CCn1c(SCc2c(C)noc2C)nc2sc3c(c2c1=O)CCC(C)C3` (configuration not stated), 93.6%; that for `CC(Oc1ccc(Cl)cc1)C(=O)OCC(=O)Nc1ncc(Cl)cc1Cl` (configuration not stated), 103%.
Consider `COC(=O)c1ccccc1NC(=O)Cc1ccccc1OC`, for which the coactivator binding (% of control) was 120%.
Turning to `O=C(Cn1nnc(-c2ccc(CN3CCOCC3)cc2)n1)NC1CCCCC1`, the coactivator binding (% of control) is 123%.
For the molecule `COCCNC(=O)C(c1ccc(C)o1)N(Cc1cccs1)C(=O)c1snc(C(N)=O)c1N` (configuration not stated), the coactivator binding (% of control) is 117%.
Take `COc1ccc(C2CC(c3cccs3)=Nc3ccccc3S2)cc1OC` (configuration not stated): the coactivator binding (% of control) is 94.7%.
As to `Cc1ccc2cc(C#N)c(SCC(=O)NCC3CCCO3)nc2c1C` (configuration not stated), the coactivator binding (% of control) is 240% [fluorescence artefact?] (active).
Regarding `CCOc1cc(-c2cc(-c3ccc(OC)cc3)nc(N)c2C#N)ccc1O`, the coactivator binding (% of control) was 146%.
As to `CCOc1ccc(-c2nnn(CC(=O)N3CCN(c4ccc(OC)cc4)CC3)n2)cc1OCC`, the coactivator binding (% of control) was 87.8%.

Values taken from PubChem BioAssay AID639 (Emory University Molecular Libraries Screening Center, 2007).
